# Laboratory results: PubChem BioAssay (NCATS)
# Several values for one entry are separate records, joined by “and”; a condition that tells them apart may be missing. Identical values can stand only once. Results filed as inconclusive are left out. A call without a number means that no potency is given here. Activity calls are given as the source filed them. Calls follow the shape of the dose curve; as a rule, active = well fitted curve in the direction sought with a large enough effect; inconclusive = small, poorly fitted or top-dose-only effect, or another doubt; inactive = no such curve, though single readings can be large; an effect the other way counts as inactive or inconclusive.
# How the values were obtained:
# [1] = qHTS of pediatric cancer cell lines to identify multiple opportunities for drug repurposing: Confirmatory screen for A673 cells (AID 1347110);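 also: cells exposed to compound for 48 h before the viability read; nearly all actives have a fitted effect of over 65% in size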; also: potency is read from the fitted curve at half-maximal effect
# How it was run: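 Viability was read as ATP luminescence (CellTiter-Glo) after 48 h of compound exposure at 37 C in A673 cells seeded at 500-1,000/well. Titrations reached 46 uM final, with 11 points in the confirmatory screen. Concentration-response curves were fitted directly.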
# [2] = qHTS of pediatric cancer cell lines to identify multiple opportunities for drug repurposing: Confirmatory screen for SK-N-MC cells (AID 1347111);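 also: cells exposed to compound for 48 h before the readout; nearly all actives have a fitted effect of over 70% in size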; also: potency is read from the fitted curve at half-maximal effect
# How it was run: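 Seed 500-1,000 cells/well; rest 5 h at 37 degrees C. Pin-transfer compounds, 11-point titration. Incubate 48 h. Add CellTiter-Glo, 15 min RT, read luminescence.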
# [3] = qHTS of pediatric cancer cell lines to identify multiple opportunities for drug repurposing: Confirmatory screen for DAOY cells (AID 1347114); also: nearly all actives have a fitted effect of over 65% in size; also: potency is read from the fitted curve at half-maximal effect
# How it was run: (§1)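 Viability measured as metabolically active cells via CellTiter-Glo luminescence following 48 hours of compound exposure, 11-point dilutions in confirmatory testing. 500-1,000 cells/well plated 5 hours before dosing; controls were DMSO and 2.3 µM bortezomib.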
# [4] = qHTS of pediatric cancer cell lines to identify multiple opportunities for drug repurposing: Confirmatory screen for NB-EBc1 cells (AID 1347115);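 also: cells exposed to compound for 48 h before the viability read; nearly all actives have a fitted effect of over 45% in size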; also: potency is read from the fitted curve at half-maximal effect
# How it was run: (§2)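 Cells (500-1,000/well) rested 5 h, then received compounds for 48 h; metabolically active cells were measured by CellTiter-Glo luminescence. Final concentrations spanned up to 46 µM (MIPE, 11-point) or 0.59 nM-46 µM (NPC, 8-point) in primary screens, 11-point in follow-ups.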
# [5] = qHTS of pediatric cancer cell lines to identify multiple opportunities for drug repurposing: Confirmatory screen for SJ-GBM2 cells (AID 1347116); also: nearly all actives have a fitted effect of over 60% in size; also: potency is read from the fitted curve at half-maximal effect
# How it was run: as §1
# [6] = qHTS of pediatric cancer cell lines to identify multiple opportunities for drug repurposing: Confirmatory screen for U-2 OS cells (AID 1347122); also: nearly all actives have a fitted effect of over 65% in size; also: potency is read from the fitted curve at half-maximal effect
# How it was run: as §2
# [7] = qHTS of pediatric cancer cell lines to identify multiple opportunities for drug repurposing: Confirmatory screen for RD cells (AID 1347124);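 also: cells exposed to compound for 48 h before viability readout; nearly all actives have a fitted effect of over 65% in size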; also: potency is read from the fitted curve at half-maximal effect
# How it was run: as §2
# [8] = qHTS of pediatric cancer cell lines to identify multiple opportunities for drug repurposing: Confirmatory screen for Rh18 cells (AID 1347125); also: nearly all actives have a fitted effect of over 55% in size; also: potency is read from the fitted curve at half-maximal effect
# How it was run: as §2
# [9] = qHTS of pediatric cancer cell lines to identify multiple opportunities for drug repurposing: Confirmatory screen for Rh30 cells (AID 1347126); also: nearly all actives have a fitted effect of over 55% in size; also: potency is read from the fitted curve at half-maximal effect
# How it was run: as §2
# [10] = qHTS of pediatric cancer cell lines to identify multiple opportunities for drug repurposing: Confirmatory screen for SK-N-SH cells (AID 1347129);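 also: cells exposed to compound for 48 h before viability read; nearly all actives have a fitted effect of over 60% in size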; also: potency is read from the fitted curve at half-maximal effect
# How it was run: as §2
# [11] = qHTS of pediatric cancer cell lines to identify multiple opportunities for drug repurposing: Confirmatory screen for BT-12 cells (AID 1347112); also: nearly all actives have a fitted effect of over 55% in size; also: potency is read from the fitted curve at half-maximal effect
# How it was run: as §2
# [12] = qHTS of pediatric cancer cell lines to identify multiple opportunities for drug repurposing: Confirmatory screen for BT-37 cells (AID 1347117); also: nearly all actives have a fitted effect of over 55% in size; also: potency is read from the fitted curve at half-maximal effect
# How it was run: as §2
# [13] = qHTS of pediatric cancer cell lines to identify multiple opportunities for drug repurposing: Confirmatory screen for TC32 cells (AID 1347118); also: potency is read from the fitted curve at half-maximal effect
# How it was run: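 Luminescent ATP read-out (CellTiter-Glo) of metabolically active TC32 cells after 48 h exposure. Concentration-response curves came from 11-point (MIPE, 0.78 nM–46 µM) or 8-point (NPC, 0.59 nM–46 µM) primary titrations; follow-up used 11 points.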
# [14] = qHTS of pediatric cancer cell lines to identify multiple opportunities for drug repurposing: Confirmatory screen for control Hh wild type fibroblast cells (AID 1347121); also: nearly all actives have a fitted effect of over 70% in size; also: potency is read from the fitted curve at half-maximal effect
# How it was run: as §2
# [15] = qHTS of pediatric cancer cell lines to identify multiple opportunities for drug repurposing: Confirmatory screen for Saos-2 cells (AID 1347127); also: nearly all actives have a fitted effect of over 60% in size; also: potency is read from the fitted curve at half-maximal effect
# How it was run: as §2
# [16] = qHTS of pediatric cancer cell lines to identify multiple opportunities for drug repurposing: Confirmatory screen for OHS-50 cells (AID 1347128); also: potency is read from the fitted curve at half-maximal effect
# How it was run: as §2
# [17] = qHTS of pediatric cancer cell lines to identify multiple opportunities for drug repurposing: Confirmatory screen for LAN-5 cells (AID 1347113); also: nearly all actives have a fitted effect of over 65% in size; also: potency is read from the fitted curve at half-maximal effect
# How it was run: as §2
# [18] = test system: Zika virus NS2B-NS3 protease (unlinked); assay: Optimization of GU AMC qHTS for Zika virus inhibitors: Unlinked NS2B-NS3 protease assay (AID 1347151); also: series mostly up to about 52 µM; nearly all actives have a fitted effect of over 80% in size
# How it was run: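 Fluorescence gain (340/450 nm) over 15 min at room temperature, ~20% conversion, gave percent inhibition fitted to a 4-parameter Hill equation; enzyme was unlinked NS2B-NS3 (25 nM final), pH 8.0 Tris buffer.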
# [19] = target: N-terminal Xaa-Pro-Lys N-methyltransferase 1 (Homo sapiens) (UniProt Q9BV86); assay: qHTS Assay for Inhibitors of N-terminal methyltransferase 1 (NTMT1): LOPAC validation of the NTMT1 SAHH-coupled ThioGlo3 Assay (AID 1347143);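 also: SAH from peptide methylation measured as thiol fluorescence via SAHH coupling and ThioGlo3; nearly all actives have a fitted effect of over 70% in size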
# How it was run: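 NTMT1 125nM + cpds (various conc.), 1 min RT; add SAM 100uM/SAHH 10uM/ThioGlo3 15uM (addition mix). SAHH-coupled thiol detection, Ex340/Em450, t0 and 30 min RT; signal normalized to background. LOPAC 1280-cpd pilot.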
# [20] = test system: Zika virus NS2B-NS3 protease (linked construct); assay: Confirmatory screen NINDS AMC qHTS for Zika virus inhibitors (AID 1347152); conditions: Purified linked NS2B-NS3, AMC substrate fluorescence; also: potency is read from the fitted curve at half-maximal effect; nearly all actives have a fitted effect of over 70% in size
# How it was run: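 IC50s from 4-parameter Hill fits of percent inhibition, based on AMC fluorescence gain (340/450 nm) over 15 min with 10 microM Bz-Nle-KRR-AMC. Enzyme: 1 nM linked NS2B-NS3 in Tris-HCl pH 8.0; 15-min compound preincubation.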
# Sequence of N-terminal Xaa-Pro-Lys N-methyltransferase 1 (Homo sapiens) (Q9BV86 whole entry, looked up): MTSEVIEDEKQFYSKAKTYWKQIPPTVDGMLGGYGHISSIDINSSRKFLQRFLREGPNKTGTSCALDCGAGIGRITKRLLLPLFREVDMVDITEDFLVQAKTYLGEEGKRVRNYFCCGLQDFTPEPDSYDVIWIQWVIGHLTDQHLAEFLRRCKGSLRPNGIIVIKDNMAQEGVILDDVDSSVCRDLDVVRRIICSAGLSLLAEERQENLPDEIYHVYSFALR
SMILES,Potency [1],Potency [2],Potency [3],Potency [4],Potency [5],Potency [6],Potency [7],Potency [8],Potency [9],Potency [10],Potency [11],Potency [12],Potency [13],Potency [14],Potency [15],Potency [16],Potency [17],Potency [18],Potency [19],Potency [20]
Cc1nnc(C(C)C)n1C1C[C@H]2CC[C@@H](C1)N2CC[C@H](NC(=O)C1CCC(F)(F)CC1)c1ccccc1 (stereo not given in full),inactive,7.37 µM (active),inactive,7.37 µM (active),10.4 µM (active),inactive,7.37 µM (active),6.57 µM (active),9.27 µM (active),inactive,–,–,–,–,–,–,–,–,–,–
COc1ccc(-c2coc3cc(O)cc(O)c3c2=O)cc1,0.117 µM (active),1.04 µM (active),inactive,inactive,–,inactive,–,inactive,inactive,–,inactive,inactive,1.04 µM (active),inactive,inactive,inactive,–,–,–,–
O=C(NCc1ccncc1)C12C[C@H]3C[C@@H](C1)CC(c1ccc(Cl)cc1)(C3)C2,9.27 µM (active),9.27 µM (active),13.1 µM (active),–,–,26.1 µM (active),–,inactive,–,inactive,26.1 µM (active),20.8 µM (active),9.27 µM (active),inactive,16.5 µM (active),13.1 µM (active),–,–,–,–
C=C1C(=O)[C@@]23C(CC[C@@H]1[C@H]2O)[C@@]12CO[C@]3(O)[C@@H](O)[C@@H]1C(C)(C)CC[C@@H]2O (stereo not given in full),9.27 µM (active),4.65 µM (active),11.7 µM (active),8.27 µM (active),20.8 µM (active),–,–,14.7 µM (active),5.85 µM (active),10.5 µM (active),7.37 µM (active),18.5 µM (active),13.1 µM (active),inactive,10.4 µM (active),20.8 µM (active),4.14 µM (active),–,–,–
CC(=NNC(=S)N1CCC1)c1ccccn1,23.3 µM (active),inactive,–,inactive,inactive,–,inactive,inactive,–,–,inactive,inactive,inactive,inactive,inactive,inactive,inactive,–,–,–
CC(=O)Nc1ccc([C@H](C)C(=O)Nc2ncc(C(C)C)s2)cc1,2.61 µM (active),8.27 µM (active),4.65 µM (active),inactive,–,1.47 µM (active),7.37 µM (active),–,2.08 µM (active),6.62 µM (active),3.69 µM (active),4.14 µM (active),7.37 µM (active),inactive,5.22 µM (active),7.37 µM (active),3.69 µM (active),inactive,–,–
O=C1C(Cl)=C(NCCN2CCOCC2)C(=O)c2ncccc21,2.08 µM (active),1.04 µM (active),7.37 µM (active),5.85 µM (active),14.7 µM (active),1.65 µM (active),1.17 µM (active),3.29 µM (active),7.37 µM (active),7.43 µM (active),2.61 µM (active),1.47 µM (active),1.04 µM (active),20.8 µM (active),1.17 µM (active),–,2.93 µM (active),–,–,–
Cc1[nH]c(C=C2C(=O)Nc3ccc(S(=O)(=O)Cc4c(Cl)cccc4Cl)cc32)c(C)c1C(=O)N1CCC[C@H]1CN1CCCC1,13.1 µM (active),9.27 µM (active),–,inactive,–,–,–,26.1 µM (active),–,23.5 µM (active),–,18.5 µM (active),11.7 µM (active),32.9 µM (active),–,–,9.27 µM (active),–,–,–
CC1(C)S[C@H]2[C@H](NC(=O)[C@@H](N)c3ccc(O)cc3)C(=O)N2[C@@H]1C(=O)O,inactive,–,inactive,inactive,inactive,inactive,inactive,inactive,inactive,inactive,inactive,inactive,inactive,inactive,inactive,inactive,inactive,–,–,–
COc1ccc2c(Oc3ccc(NC(=O)c4c(C)n(CC(C)(C)O)n(-c5ccccc5)c4=O)cc3F)ccnc2c1,14.7 µM (active),–,–,–,–,–,inactive,–,–,–,inactive,inactive,–,inactive,inactive,–,inactive,–,–,–
O=C(O)CCc1nc(-c2ccccc2)c(-c2ccccc2)o1,–,–,–,–,–,–,–,–,–,–,–,–,–,–,–,–,–,–,inactive,–
O=C(O)CCC1CCC(c2cc(F)ccc2F)(S(=O)(=O)c2ccc(Cl)cc2)CC1 (stereo not given),–,20.8 µM (active),–,inactive,inactive,–,inactive,29.3 µM (active),–,inactive,26.1 µM (active),16.5 µM (active),20.8 µM (active),inactive,inactive,–,–,–,–,–
CC1(C)CCC(CN2CCN(c3ccc(C(=O)NS(=O)(=O)c4ccc(NCC5CCOCC5)c([N+](=O)[O-])c4)c(Oc4cnc5[nH]ccc5c4)c3)CC2)=C(c2ccc(Cl)cc2)C1,–,18.5 µM (active),inactive,–,inactive,–,–,–,inactive,–,inactive,inactive,inactive,inactive,–,–,5.85 µM (active),–,–,6.07 µM (active) and 10.8 µM (active)
CO[C@H]1C[C@@H]2CC[C@@H](C)[C@@](O)(O2)C(=O)C(=O)N2CCCC[C@@H]2C(=O)O[C@H]([C@H](C)C[C@@H]2CC[C@H](OCCO)[C@H](OC)C2)CC(=O)[C@H](C)C=C(C)[C@@H](O)[C@@H](OC)C(=O)[C@H](C)C[C@H](C)C=CC=CC=C1C,inactive,–,–,inactive,inactive,–,inactive,inactive,inactive,inactive,inactive,–,–,inactive,–,–,–,–,–,–
O=c1[nH]cnc2c1ncn2[C@H]1CC[C@@H](CO)O1,inactive,–,inactive,inactive,inactive,–,inactive,–,inactive,inactive,inactive,inactive,inactive,inactive,inactive,inactive,–,–,–,–
CO[C@H]1C[C@@H]2CC[C@@H](C)[C@@](O)(O2)C(=O)C(=O)N2CCCC[C@@H]2C(=O)O[C@H]([C@H](C)C[C@@H]2CC[C@H](OP(C)(C)=O)[C@H](OC)C2)CC(=O)[C@H](C)C=C(C)[C@@H](O)[C@@H](OC)C(=O)[C@H](C)C[C@H](C)C=CC=CC=C1C,–,11.7 µM (active),–,–,–,14.7 µM (active),–,inactive,18.5 µM (active),inactive,–,–,10.4 µM (active),inactive,–,–,–,–,–,–
CC(C)OC(=O)C(C)(C)Oc1ccc(C(=O)c2ccc(Cl)cc2)cc1,–,–,–,–,–,–,–,–,–,–,–,–,–,–,–,–,–,–,inactive,–
CC[C@@H]1C=C(C)C[C@H](C)C[C@H](OC)[C@H]2O[C@@](O)(C(=O)C(=O)N3CCCC[C@@H]3C(=O)O[C@H](C(C)=C[C@@H]3CC[C@H](Cl)[C@H](OC)C3)[C@H](C)[C@@H](O)CC1=O)[C@H](C)C[C@H]2OC,inactive,–,–,23.3 µM (active),–,–,inactive,–,–,inactive,–,–,18.5 µM (active),inactive,–,–,–,–,–,–
CN[C@@H](C)C(=O)N[C@H]1CN(C(=O)CC(C)C)CC[C@H]2CC[C@@H](C(=O)NC(c3ccccc3)c3ccccc3)N2C1=O,–,7.37 µM (active),–,inactive,inactive,inactive,inactive,inactive,inactive,inactive,inactive,–,8.27 µM (active),inactive,–,inactive,inactive,–,–,–
COc1cccc(-c2cc(=O)c3ccccc3o2)c1N,–,–,inactive,inactive,–,inactive,0.465 µM (active),inactive,–,–,inactive,inactive,20.8 µM (active),inactive,inactive,inactive,–,inactive,–,–
